Laboratory results as given in the supplement of paper PMC9023506.
Structures can show the parent of a compound that is named as a salt.

Test system: Danio rerio larvae (5 dpf)
Experiment: activity during first hour (no stimuli), difference vs DMSO (percentage points (treated minus DMSO)); higher = more of the behaviour than the DMSO vehicle control
Settings: 10 µM; exposure time: 3 h pre-incubation + 3 h imaging
Procedure: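 5-dpf wild-type zebrafish larvae were imaged in 96-well plates. They were treated with 190 Tocris FDA-approved drugs at 10 µM (1 µl/ml DMSO) for 3 h before and 3 h during imaging at 28.5 °C, 48 larvae per drug. Automated image analysis gave % time moving and optomotor responses. Values are drug group mean minus DMSO vehicle mean (n=844), in percentage points, for 10 behaviours.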

Compared with `CC(=O)Oc1cc2c(s1)CCN(C(C(=O)C1CC1)c1ccccc1F)C2` (stereo not given) [Prasugrel], `CCOC(=O)N1CCC(=C2c3ccc(Cl)cc3CCc3cccnc32)CC1` [Loratidine] is lower in “activity during first hour” value: -1.24 for the first, -17 for the second.

First: CCCCNc1cc(C(=O)O)cc(S(N)(=O)=O)c1Oc1ccccc1 [Bumetanide]
Second: NS(=O)(=O)c1cc(C(=O)O)c(NCc2ccco2)cc1Cl [Furosemide]
The “activity during first hour” value of the first is lower: 3.74 for the first, 5.98 for the second.

Compared with `CN1CCN(CCCN2c3ccccc3Sc3ccc(Cl)cc32)CC1` [Prochlorperazine dimaleate], `Cc1cccc(CN2CCN(C(c3ccccc3)c3ccc(Cl)cc3)CC2)c1` (stereo not given) [Meclizine dihydrochloride] is higher in “activity during first hour” value: 10.4 for the first, 29.1 for the second.

Going from `COc1ccc([C@@H]2Sc3ccccc3N(CCN(C)C)C(=O)[C@@H]2OC(C)=O)cc1` [Diltiazem hydrochloride] to `CN1CC[C@@H](NC(=O)Nc2ccc(C#N)cc2)C[C@@H]1c1nc2ccccc2[nH]1`, the “activity during first hour” value falls from -3.56 to -8.92.

Compared with `CCOC(=O)C1=C(COCCN)NC(C)=C(C(=O)OC)C1c1ccccc1Cl` (stereo not given) [Amlodipine besylate], `CCOc1nc2cccc(C(=O)O)c2n1Cc1ccc(-c2ccccc2-c2noc(=O)[nH]2)cc1` [Azilsartan] is higher in “activity during first hour” value: 2.38 for the first, 3.52 for the second.

Compared with `Cc1c(-c2ccc(O)cc2)n(Cc2ccc(OCCN3CCCCCC3)cc2)c2ccc(O)cc12` [Bazedoxifene acetate], `COc1cc2ncnc(Nc3ccc(F)c(Cl)c3)c2cc1OCCCN1CCOCC1` [Iressa] is higher in “activity during first hour” value: -12.7 for the first, -5.98 for the second.

Going from `C=C1[C@H](CO)[C@@H](O)C[C@@H]1n1cnc2c(=O)[nH]c(N)nc21` [Entecavir] to `Nc1nc2c(ncn2COCCO)c(=O)[nH]1` [Acyclovir], the “activity during first hour” value falls from -1.96 to -2.

Compared with `CC(C)(C)NC(=O)[C@@H]1C[C@@H]2CCCC[C@@H]2CN1C[C@@H](O)[C@H](Cc1ccccc1)NC(=O)[C@H](CC(N)=O)NC(=O)c1ccc2ccccc2n1` [Saquinavir mesylate], `CN1CCC[C@@H]1CCO[C@](C)(c1ccccc1)c1ccc(Cl)cc1` [Clemastine fumarate] is higher in “activity during first hour” value: -9.81 for the first, 4.9 for the second.

Going from `CN(C)CCC[C@@]1(c2ccc(F)cc2)OCc2cc(C#N)ccc21` [Escitalopram oxalate] to `CN(C)CCc1c[nH]c2ccc(C[C@H]3COC(=O)N3)cc12` [Zolmitriptan], the “activity during first hour” value rises from -24.4 to 7.82.

Going from `CN/C(=N\CCSCc1nc[nH]c1C)NC#N` [Cimetidine] to `Cn1cnc([N+](=O)[O-])c1Sc1ncnc2[nH]cnc12` [Azathioprine], the “activity during first hour” value rises from 3.11 to 7.36.

Compared with `Cc1cc(C2CCCCC2)n(O)c(=O)c1` [Ciclopirox], `CC(=O)NC[C@H]1CN(c2ccc(N3CCOCC3)c(F)c2)C(=O)O1` [Linezolid] is higher in “activity during first hour” value: 2.44 for the first, 3.81 for the second.

Compared with `CC1(C)O[C@@H]2[C@@H](CO[C@@]3(COS(N)(=O)=O)OC(C)(C)O[C@@H]23)O1` [Topiramate], `C[C@H]1C[C@@H]2[C@H]([C@@H](O)C[C@@]3(C)[C@H]2CC[C@]3(O)C(=O)CO)[C@@]2(C)C=CC(=O)C=C12` [Methylprednisolone] is lower in “activity during first hour” value: 10.7 for the first, 0.814 for the second.

Compared with `O=C(O)c1cc(/N=N/c2ccc(S(=O)(=O)Nc3ccccn3)cc2)ccc1O` [Sulfasalazine], `Cc1ccc(-c2cc(C(F)(F)F)nn2-c2ccc(S(N)(=O)=O)cc2)cc1` [Celecoxib] is lower in “activity during first hour” value: 13.5 for the first, -5.35 for the second.

Compared with `Cc1cn([C@H]2C=C[C@@H](CO)O2)c(=O)[nH]c1=O` [Stavudine], `Nc1ccn([C@@H]2O[C@H](CO)[C@@H](O)C2(F)F)c(=O)n1` [Gemcitabine hydrochloride] is higher in “activity during first hour” value: -4.71 for the first, -4.38 for the second.

Going from `COc1cc([C@@H]2c3cc4c(cc3[C@@H](O[C@@H]3O[C@@H]5CO[C@@H](C)O[C@H]5[C@H](O)[C@H]3O)[C@H]3COC(=O)[C@H]23)OCO4)cc(OC)c1O` [Etoposide] to `CO[C@H]1/C=C/O[C@@]2(C)Oc3c(C)c(O)c4c(O)c(c5c(nc6cc(C)ccn65)c4c3C2=O)NC(=O)/C(C)=C\C=C\[C@H](C)[C@H](O)[C@@H](C)[C@@H](O)[C@@H](C)[C@H](OC(C)=O)[C@@H]1C` [Rifaximin], the “activity during first hour” value falls from 3.81 to -0.0836.

Going from `Nc1nc(NC2CC2)c2ncn([C@H]3C=C[C@@H](CO)C3)c2n1` [Abacavir hemisulfate] to `CCCc1nn(C)c2c(=O)[nH]c(-c3cc(S(=O)(=O)N4CCN(C)CC4)ccc3OCC)nc12` [Sildenafil citrate], the “activity during first hour” value falls from 8.55 to -13.4.

Compared with `OCc1cc(C(O)CNCCCCCCOCCCCc2ccccc2)ccc1O` (stereo not given) [Salmeterol xinafoate], `Clc1ccc(COC(Cn2ccnc2)c2ccc(Cl)cc2Cl)c(Cl)c1` (stereo not given) [Miconazole nitrate] is lower in “activity during first hour” value: 14.1 for the first, -18.4 for the second.

Going from `CC(C)(C#N)c1cc(Cn2cncn2)cc(C(C)(C)C#N)c1` [Anastrozole] to `CC(C)(C(=O)c1cccnc1)c1cccnc1` [Metyrapone], the “activity during first hour” value falls from 3.37 to -5.92.

Going from `CC(C)c1ccc2oc3nc(N)c(C(=O)O)cc3c(=O)c2c1` [Amlexanox] to `CC(=O)Nc1ccc(O)cc1` [Acetaminophen], the “activity during first hour” value falls from 6.6 to 5.63.

First: Cc1cc2c(s1)Nc1ccccc1N=C2N1CCN(C)CC1 [Olanzapine]
Second: Cc1ccc(N(CC2=NCCN2)c2cccc(O)c2)cc1 [Phentolamine Mesylate]
The “activity during first hour” value of the first is lower: 8.05 for the first, 9.58 for the second.
